Source: PubChem (The Scripps Research Institute Molecular Screening Center)
Sampled rows, rich in hits. Any-hit rate of the full collection: about 2.6%.
IEC-6 tox – IEC-6 cytotoxicity, counter-screen for KLF5 inhibitors | luminescence viability | inhibition, % at 5 µM | AID 1825 | actives 0.78% (n = 290,000); in the data active = inhibition above about 22%
Ba/F3 V617F tox – loss of viability in JAK2V617F-driven Ba/F3 cells. actives 1.1% (n = 220,000). inhibition, % at 5.6 µM. Ba/F3 EpoR-JAK2V617F viability, ATP luminescence. AID 1446;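 active = inhibition above the campaign mean plus 3 SD over all tested compounds, cut at about 24% in these data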;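 note: cytokine-independent growth of Ba/F3 cells driven by EpoR plus mutant JAK2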
DNA FID counter – fluorescent intercalator displacement, NS3 helicase counter-screen; DNA fluorescent intercalator displacement, fluorescence; inhibition, % at 7.9 µM; actives 0.17% (n = 290,000); AID 1845; in the data active = inhibition above about 37%;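 note: higher means more ethidium bromide displaced from hairpin DNA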
BaF3 parental – parental Ba/F3 viability inhibition as JAK2V617F counter-screen. CellTiter-Glo ATP luminescence. inhibition, % at 5.6 µM. actives 1.1% (n = 220,000). AID 1486;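 active = inhibition above a per-campaign cutoff, the mean inhibition of all tested compounds plus 3 SD, cut at about 27% in these data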
KLF5 inh – suppresses KLF5 promoter-driven expression; DLD-1 KLF5 promoter-luciferase reporter, luminescence; inhibition, % at 5 µM; actives 0.23% (n = 290,000);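 active = inhibition above a per-plate limit of that plate's mean compound inhibition plus 3 SD, cut at about 60% in these data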;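 note: higher means less KLF5 promoter-driven luciferase light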
GPR7 antagonist – antagonists of human GPR7 (neuropeptides B/W receptor 1) | P48145 | GPR7-expressing cells, fluorescence antagonist assay | inhibition, % at 4.4 µM | actives 1.1% (n = 290,000); in the data active = inhibition above about 16%, passing the limit was not always enough;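 note: cells stimulated with the agonist NPW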
Target sequence (P48145 whole entry, looked up): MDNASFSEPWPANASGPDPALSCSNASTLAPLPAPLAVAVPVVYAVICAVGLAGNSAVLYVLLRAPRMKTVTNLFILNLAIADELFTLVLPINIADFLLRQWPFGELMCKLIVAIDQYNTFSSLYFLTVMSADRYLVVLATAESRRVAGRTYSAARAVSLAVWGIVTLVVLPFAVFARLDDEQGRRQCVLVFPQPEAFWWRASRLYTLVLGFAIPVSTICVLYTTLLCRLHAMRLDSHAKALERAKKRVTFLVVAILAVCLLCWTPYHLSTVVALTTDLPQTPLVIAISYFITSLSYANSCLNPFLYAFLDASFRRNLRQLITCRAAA
BaF3 parental 2 – parental Ba/F3 viability inhibition for JAK2V617F counter-screen. shares compounds with Ba/F3 V617F tox. CellTiter-Glo luminescence; cells kept alive by added IL-3. inhibition, % at 5.6 µM. actives 31% (n = 580). AID 1520;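 active = cell growth inhibition above the hit limit set in the earlier mutant JAK2 cell screen, cut at about 27% in these data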
JAK2V617F conf – confirmation: loss of viability in JAK2V617F-dependent Ba/F3 cells; shares compounds with Ba/F3 V617F tox; Ba/F3 EpoR-JAK2V617F viability, CellTiter-Glo luminescence; inhibition, % at 5.6 µM; actives 66% (n = 580); AID 1521;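 active = mean inhibition above the hit cutoff derived in the earlier primary screen, cut at about 25% in these data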;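 note: higher means lower luminescence from reduced cell ATP and viability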
Hits are given with their value; - = inactive; . = no result shown.

SMILES	IEC-6 tox	Ba/F3 V617F tox	DNA FID counter	BaF3 parental	KLF5 inh	GPR7 antagonist	others
Oc1ccc(Cl)cc1N=Cc1sc2ccccc2c1Cl	-	40	-	-	-	-	BaF3 parental 2=-;JAK2V617F conf=86
COc1ccc(Cl)c(Cn2c(NCc3ccco3)nc3c2c(=O)n(C)c(=O)n3C)c1	-	37.4	-	-	-	-	BaF3 parental 2=82.8;JAK2V617F conf=61.8
CN(c1ccccc1)c1nc(N)c([N+](=O)[O-])c(N2CCCC2)n1	-	.	-	.	-	-
COc1ccccc1C(=O)NCC(=O)N/N=C/c1ccc([N+](=O)[O-])cc1	-	-	-	48	-	-
COC(=O)CNC(c1ccccc1)c1cc(C)ccc1NC(=O)c1cccc(Cl)c1 (configuration not stated)	-	-	-	-	-	24
COC(=O)C1=C(C(=O)OC)[C@@H]2N(Cc3ccccc3)c3ccccc3[C@@]23C[C@@H](C(=O)OC)N(C(=O)c2ccc(Br)cc2)C3=N1	-	.	-	.	-	-
O=C1C2C3C=CC(C3)C2C(=O)N1c1ccc2c(c1)OCO2 (configuration not stated)	-	57	-	-	-	-	BaF3 parental 2=-;JAK2V617F conf=-
CSCCC(=O)Nc1nc(-c2ccccn2)cs1	-	-	-	-	-	-
CC(=O)C1=C(c2ccc(Br)cc2)C(=O)c2ccccc2C1=O	-	26.3	-	-	-	-	BaF3 parental 2=105.3;JAK2V617F conf=98.3
O=Cc1[nH]c2ccccc2c1N(C(=O)CCl)c1ccc([N+](=O)[O-])cc1	-	-	-	-	-	-
CC(=O)c1cc(C)ccc1OC(=O)c1cccc2nc(C)oc12	-	-	-	-	-	-
Cc1ccccc1CN1CCN(C(C)C(=O)NCc2ccccc2)CC1 (configuration not stated)	-	.	-	.	-	-
COc1cc(C(=S)N2CCOCC2)ccc1OS(=O)(=O)c1ccc(C)cc1	-	.	-	.	-	-
Cc1ccc(S(=O)(=O)N2CCC(C(=O)N[C@@H](C)C(=O)Nc3ccc4c(c3)OCO4)CC2)cc1	-	43	-	-	-	-	BaF3 parental 2=-;JAK2V617F conf=-
CCC(CC)C(=O)N(CCc1ccc(OC)cc1)Cc1nc2ccccc2c(=O)[nH]1	-	-	-	-	-	-
Cc1ccc(C(=O)c2cc([N+](=O)[O-])ccc2N2CCCCC2)c(C)c1	89	88	-	87	-	-
COc1ccc(CCN(C)c2ncnc3sccc23)cc1OC	-	-	-	-	-	-
COc1ccccc1NS(=O)(=O)c1cccc(-n2c(O)c(C=Nc3ccccc3C(=O)O)c3ccccc3c2=O)c1	-	24	-	-	-	-	BaF3 parental 2=-;JAK2V617F conf=32
Nc1ccc(-c2cc(-c3cccc(N)c3)nc(-c3ccccc3)n2)cc1	-	-	-	-	-	29
CC(C)(C)NC(=S)N/N=C/c1c(Cl)cccc1Cl	-	-	-	-	-	-
O=C(CSc1nnc(-c2cccnc2)n1Cc1ccco1)N1c2ccccc2Sc2ccccc21	-	-	-	-	-	-
COc1ccc(CCNC(=O)C2CCN(S(=O)(=O)c3ccc(OC)cc3)CC2)cc1	-	.	-	.	-	-
Cc1cc(C)c(C2C(C#N)=C(N)Oc3n[nH]c(C)c32)cc1CN1CCOCC1 (configuration not stated)	-	-	-	-	-	-
CCC(O)CNc1nc(SC)nc2sc3c(c12)CCN(C)C3 (configuration not stated)	-	-	-	57	-	-
O=S(=O)(Nc1cccc(-c2cn3c(n2)SCC3)c1)c1ccccc1F	-	.	-	.	-	-
SMILES	IEC-6 tox	Ba/F3 V617F tox	DNA FID counter	BaF3 parental	KLF5 inh	GPR7 antagonist	others
COC(=O)C1=C(C)NC2=C(C(=O)CC(c3cccs3)C2)C1c1ccsc1 (configuration not stated)	-	-	-	-	-	22
CCN1CCC(Nc2ccnc3cc(Cl)ccc23)CC1	-	-	49.8	-	-	-
Oc1ccc(-c2nc3ccc4ccccc4c3c3c2CCC3)cc1O	-	62.8	-	-	-	-	BaF3 parental 2=53.0;JAK2V617F conf=97.5
CCCCNC(=S)N(Cc1ccco1)Cc1cc2cc3c(cc2[nH]c1=O)OCCO3	-	-	-	-	-	-
COC(CN(C(=O)CCl)C(C(=O)NC1CCCCC1)c1ccc(C)cc1)OC (configuration not stated)	-	91	-	-	-	-	BaF3 parental 2=-;JAK2V617F conf=-
O=C(NC1C=CS(=O)(=O)C1)c1sc2ccccc2c1Cl (configuration not stated)	-	27	-	-	-	-	BaF3 parental 2=-;JAK2V617F conf=59
Cc1sc2nc(SCc3ccc(C(=O)O)cc3)n(Cc3ccco3)c(=O)c2c1C	-	-	-	-	-	-
